Calls of active or inactive are those of the source. The call rests on the fitted dose curve; in most records, active means well fitted curve in the direction sought with a large enough effect; inconclusive means small, poorly fitted or top-dose-only effect, or another doubt; inactive means no such curve, though single readings can be large or run the other way.

The target of this assay is Methanococcus maripaludis chaperonin (MmCpn) (UniProt Q6LX38). Nature of the assay: High-Throughput Screening for Modulators of Cytosolic Chaperonin Activity: MmCpn Primary Screen (AID 488978). As to conditions: Purified MmCpn ATPase activity, ADP HTRF detection, 10 min; series mostly up to 76.9 µM. An excerpt: Chaperonins are key components of the cellular chaperone machinery. These large complexes consist of two stacked 7-9 membered rings, each containing a central cavity. Substrates are folded within the cavity in an ATP-dependent manner. TRiC is a complex of eight different, essential proteins. As each of the genes encoding the eight subunits is essential for cell viability and no protocol has been developed to overexpress this enzyme to high levels, several groups have turned to the archaeal homolog of TRiC from Methanococcus maripaludis (MmCpn) as a model system for the study of the type II chaperonin family.
Methanococcus maripaludis chaperonin (MmCpn), sequence (Q6LX38 1-543): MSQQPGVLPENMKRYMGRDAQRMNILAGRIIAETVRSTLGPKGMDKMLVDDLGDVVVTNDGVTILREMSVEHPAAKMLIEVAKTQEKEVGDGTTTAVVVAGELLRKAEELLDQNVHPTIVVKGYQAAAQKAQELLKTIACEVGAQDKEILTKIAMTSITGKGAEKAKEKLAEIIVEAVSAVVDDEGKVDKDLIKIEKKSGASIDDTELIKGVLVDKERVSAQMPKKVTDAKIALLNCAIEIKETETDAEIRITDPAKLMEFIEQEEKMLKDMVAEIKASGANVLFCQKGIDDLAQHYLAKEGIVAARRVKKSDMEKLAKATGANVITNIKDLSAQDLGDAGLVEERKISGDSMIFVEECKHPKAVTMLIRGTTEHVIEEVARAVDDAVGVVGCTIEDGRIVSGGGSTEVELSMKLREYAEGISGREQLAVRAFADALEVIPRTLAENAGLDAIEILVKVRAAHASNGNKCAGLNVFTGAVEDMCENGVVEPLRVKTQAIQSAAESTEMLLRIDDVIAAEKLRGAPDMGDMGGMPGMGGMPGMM
MmCpn was kindly provided by the laboratory of Judith Frydman.
1. Dispense 1.5 ul enzyme of either TriC at 100 nM or MmCpn at 50 nM final concentration.
2. Transfer 23 nl of compound to plate, incubate 5 min at RT.
3. 1.5 ul ATP at 30 uM at final concentration dispensed into plate.
4. Incubate for 10 minutes at 37C (MmCPN), 30C (TriC).
5. 3 ul of the Cisbio ADP Transcreener HTRF detection reagent prepared according to protocol dispensed into plate.
6. Incubate for 5 minutes.
7. Read using EnVision plate reader at Excitation = 320nm and Emission = 590nm, 665nm
As for `CCC1(C2=NCCN2)Cc2ccccc2O1` (centres undefined), the call was inactive.
The entry for `NCC1(CC(=O)O)CCCCC1` is “inactive”; for `C[C@@H]1O[C@@H](O[C@H]2C[C@@H](O)[C@]3(CO)[C@H]4[C@H](O)C[C@]5(C)[C@@H](C6=CC(=O)OC6)CC[C@]5(O)[C@@H]4CC[C@]3(O)C2)[C@H](O)[C@H](O)[C@H]1O` it is “inactive”; for `CC(=O)[C@H]1CC[C@H]2[C@@H]3CC[C@H]4C[C@H](O)CC[C@]4(C)[C@H]3C(=O)C[C@]12C` it is “inactive”.
The result for `O=c1[nH]c2ccccc2n1CCCN1CCC(n2c(=O)[nH]c3cc(Cl)ccc32)CC1` reads “inactive”; that for `CCCC(C)(COC(N)=O)COC(=O)NC(C)C` (centres undefined), “inactive”.
The entry for `CC[C@@H](CO)NC(=O)[C@@H]1C=C2c3cccc4[nH]cc(c34)C[C@H]2N(C)C1` is “inactive”; for `Fc1ccc(C(OCCN2CCN(CCCc3ccccc3)CC2)c2ccc(F)cc2)cc1` it is “inactive”; for `COC[C@H]1OC(=O)c2coc3c2[C@@]1(C)C1=C(C3=O)C2CCC(=O)[C@@]2(C)C[C@H]1OC(C)=O` (some centres undefined) it is “inactive”.
On to `Nc1ccncc1`, for which the result was inactive.
The entry for `COc1ccc(C(CN(C)C)C2(O)CCCCC2)cc1` (centres undefined) is “inactive”; for `CC(CCc1ccccc1)NC(C)C(O)c1ccc(O)cc1` (centres undefined) it is “inactive”; for `C=C(C)[C@H]1Cc2c(ccc3c2O[C@@H]2COc4cc(OC)c(OC)cc4[C@@H]2C3=O)O1` it is “inactive”.
The result for `CC(=O)[C@H]1CC[C@H]2[C@@H]3CC[C@H]4C[C@](C)(O)CC[C@]4(C)[C@H]3CC[C@]12C` reads “inactive”.
For `Cc1ncc(CNC(=O)N(CCCl)N=O)c(N)n1`, the compound was called inactive.
The result for `c1ccc(C2CC2)c(OCC2=NCCN2)c1` reads “inactive”.
In the case of `O=C1NCN(c2ccccc2)C12CCN(CC1COc3ccccc3O1)CC2` (centres undefined), the result was inactive.
The entry for `Cc1cccc(C)c1NC1=NCCCS1` is “inactive”; for `CC(O)(CS(=O)(=O)c1ccc(F)cc1)C(=O)Nc1ccc(C#N)c(C(F)(F)F)c1` (centres undefined) it is “inactive”.
The entry for `CC[C@@H](CO)NC(=O)[C@@H]1C=C2c3cccc4c3c(cn4C)C[C@H]2N(C)C1` is “inactive”.
For `CCCN1CCC[C@@H]2Cc3[nH]ncc3C[C@H]21`, the compound was classed as inactive.
Consider `c1ccc2c(c1)OCC(C1=NCCN1)O2` (centres undefined), for which the call was inactive.
As to `CCCN1CCC[C@@H]2Cc3nc(N)ncc3C[C@H]21`, the compound was called inactive.
The result for `NN=C(N)N` reads “inactive”; that for `Cc1cccc(C)c1NC(=O)CN1CCCC1=O`, “inactive”.
Turning to `O=c1[nH]c2ccccc2n1C1CCN(CCCC(c2ccc(F)cc2)c2ccc(F)cc2)CC1`, the result was inactive.
With `NCC(CC(=O)O)c1ccc(Cl)cc1` (centres undefined), the call was inactive.
Take `CN1C[C@H](CNC(=O)OCc2ccccc2)C[C@@H]2c3cccc4c3c(cn4C)C[C@H]21`: the compound was called inactive.
`NCC(O)c1ccc(O)cc1` (centres undefined): the outcome was inactive.
As for `CNCC(O)c1ccc(O)cc1` (centres undefined), the compound was classed as inactive.
For `COc1ccccc1N1CCNCC1`, the outcome was inactive.
The entry for `N#CC(C#N)=Cc1ccc(O)c(O)c1` is “inactive”; for `Cc1ccc(S(=O)(=O)N[C@@H](CCCCN)C(=O)CCl)cc1` it is “inactive”; for `CC(C)=CCOc1c2occc2cc2ccc(=O)oc12` it is “inactive”.

(Values after PubChem BioAssay (NCATS).)
